# L3MBTL1 block – qHTS Assay for the Inhibitors of L3MBTL1; AlphaScreen L3MBTL1–H3K9me1 peptide binding; 0.66% of 230,000 active; Potency, µM (series often up to 57.1 µM), without a hit: at the highest dose activity, negative = inhibition, usual class: inhibitors; Lethal(3)malignant brain tumor-like protein 1 (Homo sapiens), Q9Y468; AID 485360, 2010; further: potency means the concentration at half of the fitted maximal effect; on the % scale 0 is the no-effect control and ±100 the full control effect; nearly all actives have a fitted effect of over 60% in size
#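 First, the protein-peptide complex forms for 30 min at room temperature (L3MBTL1 50 nM, biotinylated H3K9me1 peptide 75 nM). Next, compounds are pin-transferred and incubated 30 min. Finally, AlphaScreen beads are added and read after 30 min.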
# Pol kappa inh-1 – qHTS for Inhibitors of Polymerase Kappa. DNA polymerase kappa (Homo sapiens), Q9UBT6. purified Pol kappa, fluorescent DNA synthesis assay, 10 min. Potency, µM (highest dose often 107 µM), inactives show at the top dose activity, negative = inhibition, most hits filed as inhibitors. 0.53% of 400,000 active. AID 588579, 2011; further: potency means the concentration at half of the fitted maximal effect; on the % scale 0 is the no-effect control and ±100 the full control effect
#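 First, compounds were pin-transferred onto 10 nM Pol kappa. After 15 min at room temperature, substrate was added to 50 nM final. Fluorescence was then measured kinetically at 0 and 10 min.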
# Pol beta inh – qHTS Assay for Inhibitors of DNA Polymerase Beta; P06746; Pol beta primer extension/strand displacement, fluorescence kinetic; Potency, µM (titrated, usually from 114 µM), for inactives: top-dose activity change, negative = inhibition, most hits filed as inhibitors; 1.3% of 340,000 active; further: potency means the concentration at half of the fitted maximal effect; on the % scale 0 is the no-effect control and ±100 the full control effect
#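 Preincubation: enzyme (10 nM) with compound, 15 min, RT. Reaction: substrate added to 50 nM final. Reads: 0 and 10 min. Analysis: normalized, Hill fit.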
# WRN inhibitor – qHTS for Inhibitors of WRN Helicase; 0.46% of 360,000 active; AID 651768, 2012; WRN helicase unwinding, fluorescent forked duplex, kinetic; Potency, µM (top dose mostly 114 µM), for inactives: top-dose activity change, negative = inhibition, hits mostly inhibitors; further: potency means the concentration at half of the fitted maximal effect; on the % scale 0 is the no-effect control and ±100 the full control effect; nearly all actives have a fitted effect of over 55% in size
#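 Primary qHTS, 1536-well format. 20 nM WRN + compound, 15 min RT; start with 100 nM forked fluorophore/quencher duplex, 2 mM ATP (final); kinetic read ex 525/em 598 nm.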
# Pol eta inh-1 – qHTS for Inhibitors of Polymerase Eta; 1.2% of 390,000 active; AID 588591, 2011; Potency, µM (titrated, usually from 114 µM), without a hit: top-dose activity change, negative = inhibition, most hits filed as inhibitors; DNA polymerase eta (Homo sapiens), Q9Y253; recombinant Pol eta, fluorescent DNA replication assay; further: potency means the concentration at half of the fitted maximal effect; on the % scale 0 is the no-effect control and ±100 the full control effect
# Target sequence (Q9Y253 whole entry, looked up): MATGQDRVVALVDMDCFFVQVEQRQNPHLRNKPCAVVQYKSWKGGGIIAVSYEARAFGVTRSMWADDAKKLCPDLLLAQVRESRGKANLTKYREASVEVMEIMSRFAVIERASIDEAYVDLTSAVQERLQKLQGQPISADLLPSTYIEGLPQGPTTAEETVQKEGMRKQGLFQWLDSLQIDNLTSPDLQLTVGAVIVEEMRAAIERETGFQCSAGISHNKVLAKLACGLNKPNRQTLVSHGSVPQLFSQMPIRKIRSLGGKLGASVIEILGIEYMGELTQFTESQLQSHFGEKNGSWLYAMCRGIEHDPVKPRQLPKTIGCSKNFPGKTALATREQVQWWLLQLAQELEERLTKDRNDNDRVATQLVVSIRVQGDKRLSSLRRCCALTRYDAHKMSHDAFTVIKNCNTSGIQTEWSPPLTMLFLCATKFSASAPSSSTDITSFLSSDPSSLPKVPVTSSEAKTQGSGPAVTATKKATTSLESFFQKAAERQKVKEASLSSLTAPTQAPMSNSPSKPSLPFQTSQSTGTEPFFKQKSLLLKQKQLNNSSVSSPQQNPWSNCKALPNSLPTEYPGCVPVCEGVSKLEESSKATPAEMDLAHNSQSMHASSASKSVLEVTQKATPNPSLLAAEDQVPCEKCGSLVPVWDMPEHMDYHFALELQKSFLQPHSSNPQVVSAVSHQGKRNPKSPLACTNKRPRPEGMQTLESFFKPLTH
#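 Pol eta at 10 nM preincubated with compounds 15 min at room temperature; reaction started with fluorescent substrate (50 nM final) and read kinetically at 0 and 10 min.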
# POLI inh – qHTS for Inhibitors of Polymerase Iota | 1% of 390,000 active | Potency, µM (series often up to 115 µM), for the others: at the highest dose activity, negative = inhibition, actives largely listed as inhibitors | AID 588590, 2011 | Pol iota fluorescent replication assay, 10 min; further: potency means the concentration at half of the fitted maximal effect
#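 Pol iota at 10 nM preincubated 15 min with compounds at room temperature; reaction started with fluorescent substrate, 50 nM final. Fluorescence read kinetically at 0 and 10 min; buffer-only wells as negative control.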
# BAZ2B confirm – qHTS Assay for Inhibitors of BAZ2B: Hit Validation; shares compounds with Pol kappa inh-1; AlphaScreen BAZ2B / biotin-H3K14Ac peptide displacement; Potency, µM, usual class: inhibitors; 100% of 25 active; AID 588809, 2011; calls by dose curve
# BAZ2B bead ctr – qHTS Assay for Inhibitors of BAZ2B: Hit Validation in AlphaScreen Counterscreen; 25 tested, under 10 active; AlphaScreen biotin-His6 peptide bead counterscreen, signal decrease; Potency, µM (doses to about 57.1 µM), for the others: top-dose activity change, negative = inhibition, usual class: inhibitors; shares compounds with Pol kappa inh-1;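 active means clear concentration-dependent signal drop in the bead assay lacking the target, so a primary-screen artifact; inconclusive means weak, partial or single-dose response; inactive means no response, so a real primary hit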
# TbPGK inh – qHTS for inhibitors of Phosphogylcerate Kinase: Hit Validation Screen | shares compounds with Pol kappa inh-1 | TbPGK coupled GAPDH assay, Kinase-Glo luminescence | Potency, µM (top dose mostly 57.5 µM), inactives show at the top dose activity change, negative = inhibition, hits mostly inhibitors | 79% of 500 active; further: potency means the concentration at half of the fitted maximal effect; on the % scale 0 is the no-effect control and ±100 the full control effect; nearly all actives have a fitted effect of over 65% in size
# Pol iota confirm – qHTS for Inhibitors of Polymerase Iota: Confirmatory Assay for Cherry-picked Compounds | shares compounds with Pol kappa inh-1 | Pol iota primer extension, TAMRA/BHQ fluorescence | Potency, µM, usual class: inhibitors | 77% of 1,500 active | AID 720496, 2013; further: potency means the concentration at half of the fitted maximal effect
# GALK confirm – Confirmation Assay for Inhibitors of Human Galactokinase (GALK); shares compounds with Pol eta inh-1; 70% of 150 active; purified GALK, Kinase-Glo ATP depletion luminescence; Potency, µM (doses to about 115 µM), without a hit: at the top dose activity, negative = inhibition, most hits filed as inhibitors
# Redox cycling – Confirmatory Assay for Inhibitors of Human Galactokinase (GALK): Phenol-HRP redox assay counterscreen; shares compounds with Pol eta inh-1; Phenol red-HRP H2O2 redox cycling, absorbance 600 nm; Potency, µM (highest dose often 115 µM), without a hit: at the top dose activity change, negative = H2O2 signal, usual class: inhibitors; 40% of 150 active
# HEK293 tox – Secondary Assay for Inhibitors of Human Galactokinase (GALK): HEK-293 Cell Viability Assay | HEK-293 viability, ATP luminescence (CellTiter-Glo), 24/48 h | Potency, µM (highest dose often 46.1 µM), for inactives: at the highest dose activity change, negative = cytotoxicity, most hits filed as inhibitors | AID 2547, 2010 | shares compounds with Pol eta inh-1 | 10% of 170 active; further: potency means the concentration at half of the fitted maximal effect; on the % scale 0 is the no-effect control and ±100 the full control effect
# Pol kappa inh-2 – qHTS for Inhibitors of Polymerase Kappa: Confirmatory Assay for Cherry-picked Compounds | shares compounds with Pol eta inh-1 | purified Pol-kappa, fluorescent strand-displacement substrate | Potency, µM, most hits filed as inhibitors | 76% of 920 active | AID 720501, 2013; further: potency means the concentration at half of the fitted maximal effect
# Pol eta inh-2 – qHTS for Inhibitors of Polymerase Eta: Confirmatory Assay for Cherry-picked Compounds | shares compounds with Pol eta inh-1 | Pol eta primer extension, TAMRA/BHQ fluorescence, 10 min | Potency, µM, most hits filed as inhibitors | 64% of 2,600 active; further: potency means the concentration at half of the fitted maximal effect
# Numbers without * were called inactive; ? = inconclusive; . = not tested or not shown; [ ] = another dose, or the depositor's remark. Sampled rows, rich in hits. Any-hit rate of the full collection: about 2.5%. Unless noted, the call rests on the fitted dose curve; in most records, active means well fitted curve in the direction sought with a large enough effect; inconclusive means small, poorly fitted or top-dose-only effect, or another doubt; inactive means no such curve, though single readings can be large; an effect the other way counts as inactive or inconclusive.
SMILES,L3MBTL1 block,Pol kappa inh-1,Pol beta inh,WRN inhibitor,Pol eta inh-1,POLI inh,Pol iota confirm,Pol eta inh-2,others
CN1CC[C@@]2(C)c3cc(O)ccc3N(C)C2O1 (stereo partly drawn),.,-6%,.,.,?,25µM*,60*,?,
N[C@H](CO)Cc1ccccc1,.,-9%,.,-3%,-2%,-12%,.,.,
Cc1ccc(N2C(=O)NC(=O)/C(=C\c3cc(C)n(-c4cc(C(=O)O)cc(C(=O)O)c4)c3C)C2=O)cc1,.,?,-28%,?,7.9µM*,8.9µM*,.,38*,TbPGK inh=?;Pol kappa inh-2=17*
Cc1nc2c(=O)n(C)c(=O)nc-2n(C)n1,0.11µM*,-13%,?,-13%[11.6 µM],0.79µM*,-102%,1.5*,4.3*,TbPGK inh=1.5µM*;GALK confirm=1.9µM*;Redox cycling=0.94µM*;HEK293 tox=10µM*
O=C1C(=O)c2ccccc2-c2ccccc21,.,-8%,?,-30%,2.5µM*,0.71µM*,.,.,TbPGK inh=4.1µM*;GALK confirm=1.9µM*;Redox cycling=0.84µM*;HEK293 tox=7.1µM*
Cc1cccc(N2C(=O)/C(=C/c3ccc(CN(CCC#N)S(C)(=O)=O)o3)C(=O)NC2=S)c1,.,22µM*,20µM*,28µM*,6.3µM*,8.9µM*,67*,?,Pol kappa inh-2=11*
C=C1C(=O)O[C@@H]2C[C@@H](C)[C@@H]3C=CC(=O)[C@@]3(C)[C@@H](OC(=O)CC(=O)O[C@H]3[C@@H]4C(=C)C(=O)O[C@@H]4C[C@@H](C)[C@@H]4C=CC(=O)[C@]43C)[C@H]12,.,35µM*,20µM*,45µM*,7.9µM*,4.5µM*,19*,17*,
Oc1ccc(C[C@H]2NCCc3cc(O)c(O)cc32)cc1O,.,?,1%,?,-14%,79µM*,21*,.,
O=C(CSc1nc(-c2ccc(F)cc2)nc2c1Cc1ccccc1O2)Nc1cccc(C(=O)O)c1,?,8.9µM*,2.8µM*,?,10µM*,5.6µM*,3.4*,76*,BAZ2B confirm=28*;BAZ2B bead ctr=-25%;TbPGK inh=1.6µM*
Nc1nc(O)c(-c2ccccc2)o1,.,-3%[19.4 µM],.,.,.,.,.,.,
Cc1cc(/C=C2\C(=O)NC(=O)N(c3ccc(Cl)cc3)C2=O)c(C)n1-c1sc2c(c1C#N)CCCC2,-17%,79µM*,?,?,20µM*,10µM*,75*,30*,Pol kappa inh-2=75*
COc1ccccc1[As](=O)(O)CC(O)COc1ccc(Cl)cc1Cl (stereo not drawn),.,.,-9%,.,.,.,.,.,
O=C(Nc1ccc(Cl)c(C(F)(F)F)c1)c1ccc2c(c1)CCN2S(=O)(=O)c1ccccc1,.,-9%,?,.,-10%,15%,.,.,
O=C(CN1CCOCC1)Nc1ccc(Br)cc1C(=O)c1ccccc1,7%,-15%,1%,-8%[57.1 µM],1%,4%,.,.,
CCOC(=O)C1=C(C)N=c2s/c(=C\c3ccc(OCC(=O)O)cc3)c(=O)n2C1c1ccc(Cl)cc1 (stereo not drawn),?,50µM*,22µM*,?,?,?,21*,.,BAZ2B confirm=14*;BAZ2B bead ctr=-19%;TbPGK inh=4.6µM*
O=C(NN1C(=O)C2C3C=CC(C4CC34)C2C1=O)c1ccc(Br)cc1 (stereo not drawn),8%,-9%,47%,-1%,-26%,113%,.,.,
COc1ccc2nc(NC(=O)c3nc(S(=O)(=O)Cc4cccc(C)c4)ncc3Cl)sc2c1,.,?,32µM*,.,79µM*,?,75*,?,
c1cncc(C2=NCCC2)c1,.,1%[19.4 µM],.,.,.,.,.,.,
CN1C(=O)/C(=C\c2ccc(N3CCCCC3)o2)C(=O)NC1=S,-8%,-3%,-13%,-18%,-29%,?,.,.,

# Screening data deposited in PubChem by National Center for Advancing Translational Sciences (NCATS).
